In article PMC5700166:
Where a chain is given by its changes, count along the chain named.

Columns and labels:
Experiment in all cases: protein-binding microarray (PBM); PBM: ~300 nM protein, 6 mM HEPES pH 7.8, 80 mM KCl, 0.5 mM EDTA, 0.5 mM EGTA, 6% glycerol, 35 ng/ul poly-dIdC, 1% milk, 1 h, room temperature; Ap Aiptasia and Nv Nematostella (sea anemones) / Co Capsaspora / Aq Amphimedon (sponge) / Dm Drosophila / Hu human; RHD is the Rel homology domain; high values mean tight binding
Details in all cases: dsDNA, one strand shown
[1] = biological target: T1, GST-Ap-NF-kB RHD (Exaiptasia pallida (Aiptasia), UniProt A0A913YAJ5 2-422)
T1 sequence: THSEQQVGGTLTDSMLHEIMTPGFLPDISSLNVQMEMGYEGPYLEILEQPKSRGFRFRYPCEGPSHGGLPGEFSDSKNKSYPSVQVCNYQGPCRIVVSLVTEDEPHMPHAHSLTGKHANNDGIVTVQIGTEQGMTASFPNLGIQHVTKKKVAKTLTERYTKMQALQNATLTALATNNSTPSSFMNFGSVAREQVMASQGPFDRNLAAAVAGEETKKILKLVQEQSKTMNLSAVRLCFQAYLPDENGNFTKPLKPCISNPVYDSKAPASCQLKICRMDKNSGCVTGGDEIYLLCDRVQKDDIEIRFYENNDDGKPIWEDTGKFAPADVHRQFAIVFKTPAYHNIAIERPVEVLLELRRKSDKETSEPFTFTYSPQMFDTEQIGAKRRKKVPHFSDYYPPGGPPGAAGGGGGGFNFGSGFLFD

[2] = biological target: T2, GST-Nv-NF-kB (Cys allele) (Nematostella vectensis, UniProt E5G601 2-411)
T2 sequence: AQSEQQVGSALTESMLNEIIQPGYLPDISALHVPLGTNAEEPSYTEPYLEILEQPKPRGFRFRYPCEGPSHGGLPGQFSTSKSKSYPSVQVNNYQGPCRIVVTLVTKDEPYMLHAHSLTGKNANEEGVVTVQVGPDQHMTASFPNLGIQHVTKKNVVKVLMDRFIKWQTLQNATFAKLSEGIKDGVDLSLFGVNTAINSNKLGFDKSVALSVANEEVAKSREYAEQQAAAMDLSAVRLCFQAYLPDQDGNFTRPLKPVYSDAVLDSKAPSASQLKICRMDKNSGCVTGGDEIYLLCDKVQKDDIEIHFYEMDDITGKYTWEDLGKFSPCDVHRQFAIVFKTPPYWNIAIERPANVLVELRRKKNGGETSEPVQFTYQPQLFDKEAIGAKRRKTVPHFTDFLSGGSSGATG

[3] = biological target: T3, GST-Nv-NF-kB (Ser allele) (Nematostella vectensis, UniProt A7UNT2 2-411)
T3 sequence: T2 sequence with Q21R, C66S, S207N, E215Q, V217A, E225K, A268E, D399E

[4] = biological target: T4, GST-Co-NF-kB (Capsaspora owczarzaki, UniProt F1ARL5 200-546)
T4 sequence: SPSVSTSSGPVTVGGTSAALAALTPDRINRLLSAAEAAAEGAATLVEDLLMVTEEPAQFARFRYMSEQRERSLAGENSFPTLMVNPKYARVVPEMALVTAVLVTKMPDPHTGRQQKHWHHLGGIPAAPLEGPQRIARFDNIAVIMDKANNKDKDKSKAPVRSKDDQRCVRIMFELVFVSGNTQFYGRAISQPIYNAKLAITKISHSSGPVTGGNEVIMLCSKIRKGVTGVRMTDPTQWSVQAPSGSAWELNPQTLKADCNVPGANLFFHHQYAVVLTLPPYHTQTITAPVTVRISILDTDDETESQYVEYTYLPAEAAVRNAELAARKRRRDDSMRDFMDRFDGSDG

[5] = biological target: T5, GST-Dm-Relish (Drosophila melanogaster, UniProt Q94527 99-473)
T5 sequence: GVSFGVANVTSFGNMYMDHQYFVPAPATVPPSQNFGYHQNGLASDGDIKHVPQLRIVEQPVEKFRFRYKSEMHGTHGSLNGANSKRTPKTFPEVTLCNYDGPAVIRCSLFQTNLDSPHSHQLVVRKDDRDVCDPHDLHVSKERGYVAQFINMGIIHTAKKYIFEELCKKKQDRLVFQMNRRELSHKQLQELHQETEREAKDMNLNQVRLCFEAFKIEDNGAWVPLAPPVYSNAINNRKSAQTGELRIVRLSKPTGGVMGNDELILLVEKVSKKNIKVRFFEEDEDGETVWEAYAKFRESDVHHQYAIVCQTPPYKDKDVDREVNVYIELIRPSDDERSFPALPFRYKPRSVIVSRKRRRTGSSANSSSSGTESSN

[6] = biological target: T6, GST-Aq-NF-kB (Amphimedon queenslandica, UniProt A9Y5G7 2-389)
T6 sequence: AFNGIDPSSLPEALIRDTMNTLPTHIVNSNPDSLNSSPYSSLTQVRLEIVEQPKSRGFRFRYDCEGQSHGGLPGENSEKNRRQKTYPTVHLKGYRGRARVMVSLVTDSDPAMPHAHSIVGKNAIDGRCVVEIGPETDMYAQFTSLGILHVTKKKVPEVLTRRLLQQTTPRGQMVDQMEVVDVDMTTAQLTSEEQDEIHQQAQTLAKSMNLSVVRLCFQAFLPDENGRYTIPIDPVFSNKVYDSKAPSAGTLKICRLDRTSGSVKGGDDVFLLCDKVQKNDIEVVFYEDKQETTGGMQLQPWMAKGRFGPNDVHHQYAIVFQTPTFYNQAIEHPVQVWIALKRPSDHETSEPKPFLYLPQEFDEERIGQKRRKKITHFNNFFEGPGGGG

[7] = biological target: GST-Hu-p50 (Homo sapiens, UniProt P19838 7-356)
Chain of GST-Hu-p50 (P19838 7-356): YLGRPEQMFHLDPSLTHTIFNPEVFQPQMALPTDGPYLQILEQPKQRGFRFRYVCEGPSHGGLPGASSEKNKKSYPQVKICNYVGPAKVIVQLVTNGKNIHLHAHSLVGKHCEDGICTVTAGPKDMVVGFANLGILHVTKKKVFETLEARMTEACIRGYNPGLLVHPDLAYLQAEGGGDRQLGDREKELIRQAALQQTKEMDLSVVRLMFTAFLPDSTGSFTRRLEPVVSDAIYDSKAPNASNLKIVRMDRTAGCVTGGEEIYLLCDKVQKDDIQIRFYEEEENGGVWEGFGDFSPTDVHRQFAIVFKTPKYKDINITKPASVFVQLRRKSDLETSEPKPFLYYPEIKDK

Sequence	binding signal [1]	binding signal [2]	binding signal [3]	binding signal [4]	binding signal [5]	binding signal [6]	binding signal [7]
CCGATTAACATCAAGGGGGGTGCTGATGTTAATCGGGTCTTGATTCGCTTGACGCTGCTG	4.44 z-score	3.89 z-score	3.43 z-score	3.26 z-score	4.11 z-score	4.32 z-score	4.67 z-score
CCGATTAACATCAGGGGGGGCAATGATGTTAATCGGGTCTTGATTCGCTTGACGCTGCTG	4.42 z-score	3.92 z-score	3.15 z-score	4.99 z-score	4.29 z-score	3.72 z-score	3.8 z-score
CCGATTAACATCATTCCCGGGAATGATGTTAATCGGGTCTTGATTCGCTTGACGCTGCTG	2.49 z-score	4.09 z-score	3.45 z-score	5.77 z-score	1.81 z-score	3.95 z-score	2.31 z-score
CCGATTAACATCAGGGGGTTTAATGATGTTAATCGGGTCTTGATTCGCTTGACGCTGCTG	6.88 z-score	5.26 z-score	6.77 z-score	2.64 z-score	7.87 z-score	5.24 z-score	6.62 z-score
CCGATTAACATCAGGGAATAACCTGATGTTAATCGGGTCTTGATTCGCTTGACGCTGCTG	4.4 z-score	6.79 z-score	6.75 z-score	2.13 z-score	8.23 z-score	7.2 z-score	5.21 z-score
CCGATTAACATCAGGGGAAACAATGATGTTAATCGGGTCTTGATTCGCTTGACGCTGCTG	5.65 z-score	7.25 z-score	9.76 z-score	8.67 z-score	3.09 z-score	4.59 z-score	5.36 z-score
CCGATTAACATCAAAGATCCCCCTGATGTTAATCGGGTCTTGATTCGCTTGACGCTGCTG	7.86 z-score	7.46 z-score	7.79 z-score	6.69 z-score	8.85 z-score	6.88 z-score	6.85 z-score
CCGATTAACATCACGGTTTCCCCTGATGTTAATCGGGTCTTGATTCGCTTGACGCTGCTG	7.03 z-score	7.64 z-score	9.99 z-score	7.67 z-score	5.09 z-score	5.42 z-score	5.88 z-score
CCGATTAACATCAGGGGAAAACCTGATGTTAATCGGGTCTTGATTCGCTTGACGCTGCTG	9.38 z-score	10.6 z-score	11.5 z-score	7.99 z-score	8.9 z-score	9.77 z-score	6.91 z-score
CCGATTAACATCAATAATCCCCCTGATGTTAATCGGGTCTTGATTCGCTTGACGCTGCTG	8.84 z-score	8.72 z-score	9.49 z-score	6.87 z-score	8.23 z-score	7.52 z-score	7.52 z-score
CCGATTAACATCAGGGATTACCCTGATGTTAATCGGGTCTTGATTCGCTTGACGCTGCTG	8.01 z-score	10 z-score	7.06 z-score	2.89 z-score	9.47 z-score	8.71 z-score	4.78 z-score
CCGATTAACATCAAGGGGAAAATTGATGTTAATCGGGTCTTGATTCGCTTGACGCTGCTG	7.28 z-score	8.8 z-score	11.5 z-score	8.77 z-score	4.19 z-score	7.23 z-score	6.72 z-score
CCGATTAACATCAGGGGAAACGATGATGTTAATCGGGTCTTGATTCGCTTGACGCTGCTG	4.89 z-score	6.2 z-score	8.83 z-score	6.65 z-score	1.87 z-score	3.92 z-score	4.62 z-score
CCGATTAACATCAAATCTTCCCCTGATGTTAATCGGGTCTTGATTCGCTTGACGCTGCTG	6.29 z-score	8.14 z-score	10.4 z-score	9.84 z-score	4.74 z-score	6.11 z-score	6.14 z-score
CCGATTAACATCAGGGAATTCCCTGATGTTAATCGGGTCTTGATTCGCTTGACGCTGCTG	12 z-score	12.7 z-score	11.4 z-score	7.25 z-score	10 z-score	12.2 z-score	7.9 z-score
CCGATTAACATCAGGAATGCCCCTGATGTTAATCGGGTCTTGATTCGCTTGACGCTGCTG	5.19 z-score	6.58 z-score	3.31 z-score	1.64 z-score	5.92 z-score	7.72 z-score	5.39 z-score
CCGATTAACATCACCCTCCCCCCTGATGTTAATCGGGTCTTGATTCGCTTGACGCTGCTG	4.55 z-score	4.25 z-score	4.55 z-score	6.06 z-score	3.66 z-score	3.9 z-score	4.13 z-score
CCGATTAACATCAGAGCTCCCCCTGATGTTAATCGGGTCTTGATTCGCTTGACGCTGCTG	5.05 z-score	4.31 z-score	4.32 z-score	5.45 z-score	1.98 z-score	3.98 z-score	4.94 z-score
CCGATTAACATCAGGGAAAATAATGATGTTAATCGGGTCTTGATTCGCTTGACGCTGCTG	3.42 z-score	6.84 z-score	8.05 z-score	5.52 z-score	2.1 z-score	4.47 z-score	4.74 z-score
CCGATTAACATCACCCACCCCCCTGATGTTAATCGGGTCTTGATTCGCTTGACGCTGCTG	3.58 z-score	2.85 z-score	4.5 z-score	3.74 z-score	4.19 z-score	3.84 z-score	3.99 z-score
CCGATTAACATCAAATCTCCCCCTGATGTTAATCGGGTCTTGATTCGCTTGACGCTGCTG	8.37 z-score	6.08 z-score	9.76 z-score	10.1 z-score	4.14 z-score	6.11 z-score	7.19 z-score
CCGATTAACATCAGGGGGGATTATGATGTTAATCGGGTCTTGATTCGCTTGACGCTGCTG	8.28 z-score	6.89 z-score	7.27 z-score	7.08 z-score	6.91 z-score	6.21 z-score	6.82 z-score
CCGATTAACATCAAAATTCCCCCTGATGTTAATCGGGTCTTGATTCGCTTGACGCTGCTG	10.1 z-score	11.6 z-score	13.3 z-score	11.3 z-score	9.16 z-score	9.32 z-score	8.09 z-score
CCGATTAACATCAAGAACTTCCCTGATGTTAATCGGGTCTTGATTCGCTTGACGCTGCTG	3.37 z-score	3.73 z-score	3.72 z-score	2.1 z-score	2.86 z-score	4.6 z-score	2.19 z-score
